# High-throughput results from PubChem BioAssay.
# T cruzi growth-1 – T. cruzi proliferation inhibition; T. cruzi beta-gal in NIH3T3, GalScreen luminescence, 90 h; 77,000 tested, 5.9% active; inhibition, % at 8.34 µM; AID 624255;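 active = mean inhibition above about 93%, with at least 55% of replicates each passing it, limit read from the data, passing the limit was not always enough; inconclusive = only one of those two conditions holds; inactive = neither condition holds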
# C diff HTS – blocks growth of Clostridium difficile; Clostridium difficile clinical isolate growth, OD600, 24 h; stronger effect = lower value; growth activity, negative = inhibition, % at 16 µg/mL (by protocol); 86,000 tested, 0.25% active; AID 1259249;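 active = mean growth activity at or below -80% and every replicate also at or below -80%; inconclusive = mean at or below -80% but some replicate above -80%; inactive = mean growth activity above -80%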;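 note: 0% = DMSO wells and -100% = levofloxacin 16 µg/mL wells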
# Pf Dd2 inh – inhibitors of Plasmodium falciparum Dd2 growth; P. falciparum Dd2 growth, SYBR Green, 72 h; stronger effect = lower value; activity change, % at 10 µM; 94,000 tested, 2.3% active; AID 1159554; in the data active = activity change below about -80%; inconclusive = no clear call, values can overlap the other calls
# T cruzi growth-2 – inhibitors of T. cruzi proliferation | shares compounds with T cruzi growth-1 | T. cruzi beta-gal in NIH3T3, GalScreen luminescence, 90 h | inhibition, % at 8.35 µM | 5,600 tested, 72% active | AID 651739;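 active = mean replicate inhibition above about 95% and at least 55% of replicates individually reaching it, limit read from the data; inconclusive = only one of the two criteria is met; inactive = neither criterion is met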
# T cruzi growth-3 – Trypanosoma cruzi proliferation inhibition; shares compounds with T cruzi growth-1; AID 651740; T. cruzi beta-gal in NIH3T3, GalScreen luminescence, 90 h; inhibition, % at 2.09 µM; 5,600 tested, 21% active;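 active = mean inhibition above about 95%, with at least 55% of replicates also reaching it, limit read from the data; inconclusive = meets just one of the two conditions; inactive = meets neither condition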;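 note: plate controls were neutral control median for no effect and positive control median for full effect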
# NIH3T3 tox – NIH/3T3 (mouse) viability loss; shares compounds with T cruzi growth-1; NIH/3T3 viability, CellTiter-Glo ATP luminescence, 90 h; cytotoxicity (signal decrease), % at 8.35 µM; 5,600 tested, 14% active;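 active = mean signal decrease across replicates above about 35% based on untreated-well scatter, with enough replicates individually passing, limit read from the data; inconclusive = no rule stated though some were filed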;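 note: 0% = median of neutral control wells and 100% = median of positive control wells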
# NIH3T3 tox 2 – NIH/3T3 (mouse) viability loss. shares compounds with T cruzi growth-1. NIH/3T3 viability, CellTiter-Glo ATP luminescence, 90 h. inhibition, % at 24.9 µM. 5,600 tested, 56% active. AID 651744;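 active = mean loss of cell viability signal at or above a set limit, and enough replicates individually reaching it; inconclusive = meets only the mean limit or only the replicate share; inactive = meets neither condition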;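 note: 0% = median of neutral control wells and 100% = median of positive control wells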
# The depositor's hits bear a star; ? = inconclusive; . = no result given. Rows were chosen to be rich in hits. Some 6.7% of all compounds tested hit in one or more screens of this group.
SMILES,T cruzi growth-1,C diff HTS,Pf Dd2 inh,T cruzi growth-2,T cruzi growth-3,NIH3T3 tox,NIH3T3 tox 2
CCc1csc(N2[C@@H](C#N)[C@H](c3ccc(-c4cccc(F)c4)cc3)[C@@H]2CO)n1,104.7*,4.2,-26.9,102.7*,46.4,31.2,26.7
COCC(=O)N1[C@H](CO)[C@H](c2ccccc2-c2cccc(F)c2)[C@@H]1C#N,.,100.3,-37.0,.,.,.,.
C[C@@H]1CN([C@H](C)CO)C(=O)c2cc(C#CC3CCCCC3)cnc2O[C@@H]1CN(C)C,45.1,-2.4,-32.7,.,.,.,.
COc1cccc(-c2ccc([C@@H]3[C@H](CO)N4CCCCN(S(=O)(=O)c5cccs5)C[C@@H]34)cc2)c1,89.0,46.3,-35.0,.,.,.,.
O=C(C[C@H]1CC[C@@H]2[C@H](COC[C@H](O)CN2Cc2ccccc2)O1)N1CCOCC1,122.5*,5.9,-23.9,22.7,12.0,14.0,8.9
O=C(C[C@@H]1CC[C@@H]2[C@H](COC[C@H](O)CN2Cc2ccccc2)O1)N1CCOCC1,-15.2,3.2,11.4,.,.,.,.
C[C@@H]1CCCCO[C@@H](CN(C)S(=O)(=O)c2ccccc2)[C@H](C)CN([C@@H](C)CO)C(=O)c2cc(NC(=O)Nc3ccccc3)ccc2O1,20.0,.,-27.5,.,.,.,.
OC[C@@H]1[C@@H](c2ccc(C#Cc3ccccc3)cc2)[C@@H]2CN(Cc3cncnc3)CCCCN12,100.8*,-6.2,-34.6,98.0*,56.2,33.2,103.5*
N#C[C@H]1[C@H](c2ccc(C3=CCCCC3)cc2)[C@@H](CO)N1S(=O)(=O)c1ccccc1,85.6,4.0,-17.8,.,.,.,.
C[C@@H]1CN([C@H](C)CO)C(=O)c2cc(/C=C/c3ccccc3)cnc2O[C@H]1CN(C)C(=O)Cc1cccnc1,.,0.9,-16.8,.,.,.,.
O=C(Nc1ccccc1)N1C[C@@H]2[C@H](c3ccccc31)[C@H](CO)N2Cc1ccccc1Cl,?,3.5,-4.0,97.4*,41.5,10.9,6.2
C[C@@H]1CN([C@H](C)CO)C(=O)c2cc(C#CCN(C)C)cnc2O[C@@H]1CN(C)Cc1cccc(C(=O)O)c1,-117.3,2.3,46.5,.,.,.,.
CCCC(=O)N1CC2(CCN(C(=O)NC(C)C)CC2)c2c(n(C)c3cc(OC)ccc23)[C@@H]1CO,.,.,28.9,.,.,.,.
O=C(C[C@H]1C[C@@H]2c3cc(NC(=O)NC4CCCC4)ccc3O[C@@H]2[C@@H](CO)O1)NCc1ccc(Cl)cc1,?,-1.2,-24.0,103.2*,42.0,21.7,18.2
O=C(NC1Cc2ccccc2C1)[C@@H]1[C@@H](CO)[C@@H]2Cn3c(ccc(C4=CCCCC4)c3=O)[C@H]1N2CC1CC1,44.9,4.8,-23.9,.,.,.,.
C[C@@H]1CCCCO[C@H](CN(C)Cc2ccc(Cl)c(Cl)c2)[C@@H](C)CN([C@H](C)CO)C(=O)c2cc(NC(=O)Nc3cccc4ccccc34)ccc2O1,?,-0.3,1.3,111.2*,74.6,-1.3,-12.0
C[C@@H]1CCCCO[C@@H](CN(C)Cc2ccc(C(F)(F)F)cc2)[C@H](C)CN([C@H](C)CO)C(=O)c2cc(NC(=O)C3CCCCC3)ccc2O1,117.8*,-1.0,-50.1,89.4,103.6*,21.8,17.0
C[C@@H]1CN([C@H](C)CO)C(=O)c2cc(-c3cccnc3)cnc2O[C@H]1CN(C)C(=O)c1ccccc1F,3.8,3.0,20.0,.,.,.,.
COc1ccc2c3c(n(C)c2c1)[C@H](CO)N(C(C)=O)CC31CCN(S(=O)(=O)c2ccccc2)CC1,.,-15.9,-76.1,.,.,.,.
C[C@H]1CN([C@@H](C)CO)S(=O)(=O)c2ccc(-c3ccccc3F)cc2O[C@H]1CN(C)Cc1cccnc1,95.4*,2.4,-31.4,99.0*,84.0,67.5*,48.8*
N#C[C@H]1[C@@H](c2ccc(C#CC3CC3)cc2)[C@H](CO)N1C(=O)c1cccc(F)c1,94.3,11.7,-61.1,.,.,.,.
Cc1ccc(-c2ccc3c(c2)O[C@@H](CN(C)C)[C@H](C)CN([C@H](C)CO)S3(=O)=O)cc1,37.7,0.0,19.8,.,.,.,.
O=C(C1CCCCC1)N1CC[C@@H]2[C@@H](CO)Nc3ccc(C#Cc4ccc(F)cc4)cc3[C@@H]21,.,42.0,-70.0,.,.,.,.
Cc1cccc(-c2ccc([C@@H]3[C@H](CO)N4CCCCN(S(=O)(=O)c5cccs5)C[C@@H]34)cc2)c1,103.3*,40.0,-28.2,105.8*,64.4,47.3*,102.3*
CC(C)CC#Cc1ccc2c(c1)O[C@H](CN(C)Cc1ccccc1)[C@@H](C)CN([C@H](C)CO)S2(=O)=O,105.9*,12.2,-71.3,96.6*,88.7,-3.3,104.7*
SMILES,T cruzi growth-1,C diff HTS,Pf Dd2 inh,T cruzi growth-2,T cruzi growth-3,NIH3T3 tox,NIH3T3 tox 2
CC(=O)N(C)C[C@H]1Oc2cc(-c3ccc(F)cc3)ccc2S(=O)(=O)N([C@@H](C)CO)C[C@H]1C,6.0,-0.9,3.0,.,.,.,.
Cc1ccc(-c2ccc([C@H]3[C@@H](CO)N4C(=O)CN(C(=O)Nc5cccc(F)c5)C[C@@H]34)cc2)cc1,.,11.3,-40.4,.,.,.,.
CO[C@@H]1CN(C)C(=O)c2ccc(NC(=O)Nc3cc(F)ccc3F)cc2OC[C@@H](C)N(C(=O)c2cnccn2)C[C@@H]1C,.,3.4,12.7,.,.,.,.
COc1ccc(NC(=O)N2CC(=O)N3[C@H](CO)[C@H](c4ccc(C5=CCCC5)cc4)[C@H]3C2)cc1,.,-2.3,-43.7,.,.,.,.
Cc1ccc(S(=O)(=O)Nc2ccc3c(c2)C(=O)N([C@H](C)CO)C[C@@H](C)[C@H](CN(C)S(=O)(=O)c2ccc(F)cc2)OCCCC[C@H](C)O3)cc1,.,-19.8,-11.7,.,.,.,.
C[C@@H]1CN([C@H](C)CO)S(=O)(=O)c2ccc(-c3cncnc3)cc2O[C@@H]1CN(C)C(=O)c1ccc2c(c1)OCO2,25.0,0.2,-14.7,.,.,.,.
CCC(=O)N1CCC2(CC1)CN(C(=O)Cc1ccccc1)[C@@H](CO)c1c2c2ccc(OC)cc2n1C,.,6.6,-74.3,.,.,.,.
CC(C)C#Cc1ccc2c(c1)O[C@@H](CN(C)C(=O)C1CCC1)[C@@H](C)CN([C@H](C)CO)S2(=O)=O,79.7,.,-43.8,.,.,.,.
Cc1noc(C)c1S(=O)(=O)Nc1ccc2c(c1)C(=O)N([C@H](C)CO)C[C@@H](C)[C@H](CN(C)Cc1ccc(C(F)(F)F)cc1)OCCCC[C@H](C)O2,94.7,9.5,-56.8,.,.,.,.
C[C@@H]1CCCCO[C@H](CN(C)C(=O)Nc2ccccc2)[C@@H](C)CN([C@@H](C)CO)C(=O)c2cc(NC(=O)Cc3ccccc3)ccc2O1,20.8,.,-52.3,.,.,.,.
